Experimental data taken from PubChem BioAssay (Tox21).
Unmarked numbers belong to inactive results. Results filed as inconclusive are left out. A call without a number means that no potency is given here. Calls of active or inactive are those of the source. Unless noted, calls follow the shape of the dose curve; as a rule, active = well fitted curve in the direction sought with a large enough effect in the repeat runs; inconclusive = weak or mixed curves; inactive = no such curve, though single readings can be large; an effect the other way counts as inactive or inconclusive.

Experiments:
[1] = qHTS assay to identify small molecule agonists of the hypoxia (HIF-1) signaling pathway - cell viability counter screen (AID 1224844; calls by dose curve; also: nearly all actives have a fitted effect of over 50% in size; also: potency is read from the fitted curve at half-maximal effect); conditions: HRE-bla ME-180 viability, CellTiter-Glo luminescence, 17 h; series mostly up to 76.8 µM
How it was run: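 Cytotoxicity was measured in parallel with the HRE-driven beta-lactamase readout: after 17 hrs of compound exposure at 37C, HRE-bla ME-180 cells received CellTiter-Glo and luminescence was recorded 30 min later.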

[2] = qHTS assay to identify small molecule agonists of the hypoxia (HIF-1) signaling pathway (AID 1224846; active = well fitted activation curve with a large enough effect in the signal ratio in the repeat runs, not every such curve was filed as active; the % refers to the signal ratio); conditions: HRE-bla ME-180 cells, beta-lactamase ratio, 17 h; series mostly up to 76.8 µM
How it was run: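 Compounds from the Tox21 10K library, dissolved in DMSO, are tested for induction of a hypoxia response element–controlled beta-lactamase reporter in ME-180 cells. Exposure lasts 17 hrs at 37C after a 5 hr settling period, followed by CCF4-AM FRET substrate.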

[3] = qHTS assay to identify small molecule agonists of H2AX - cell viability counter screen (AID 1224847; calls by dose curve; also: top concentration of the series differs between compounds; nearly all actives have a fitted effect of over 30% in size); conditions: CHO-K1 viability, CellTiter-Glo luminescence, 3 h; series mostly up to 154 µM
How it was run: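 Wild-type CHO-K1 cells (10% FBS medium) were plated overnight at 37C, exposed to compounds at 15 concentrations for 3 hr at 37C (0.76% DMSO final), and viability was read as CellTiter-Glo luminescence after 30 min at room temperature.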

[4] = qHTS assay to identify small molecule antagonists of the estrogen related receptor (ERR) signaling pathway from Tox21 library (AID 1224848); conditions: ERR reporter cell line, luciferase antagonist mode, 18 h; series mostly up to 92.4 µM; also: nearly all actives have a fitted effect of over 50% in size; also: potency is read from the fitted curve at half-maximal effect
How it was run: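 Luciferase luminescence (ONE-Glo, 30 min room temperature) was the read-out. Cells of the NTP-supplied ERR line, 2,000 per well, were given 6 h at 37 C before compound addition in DMSO and 18 h exposure at 37 C.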

[5] = qHTS RealTime-Glo MT Cell Viability Assay in HepG2 cells - 24 hour (AID 1224867); conditions: RealTime-Glo luminescence; series mostly up to 76.8 µM; also: nearly all actives have a fitted effect of over 50% in size
How it was run: (§1)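 HepG2 cells (600/well) were dispensed with RealTime-Glo reagents, incubated 5 h at 37 °C, then treated with compounds in DMSO for up to 40 h. Nonlytic NanoLuc luminescence reflecting viable cells was read at each stated time point.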

[6] = qHTS RealTime-Glo MT Cell Viability Assay in HepG2 cells - 40 hour (AID 1224870); conditions: RealTime-Glo luminescence; series mostly up to 76.8 µM; also: nearly all actives have a fitted effect of over 50% in size
How it was run: (§2)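 Real-time viability: cells seeded at 600 per well together with NanoLuc and cell-permeant prosubstrate, compounds added after 5 h incubation. Luminescence tracked at 0, 8, 16, 24, 32 and 40 h of exposure.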

[7] = A CellTox Green Cytotoxicity Assay to monitor cytotoxicity in HEK293 cells - 40 hour (AID 1224871); conditions: CellTox Green fluorescence; series mostly up to 76.8 µM; also: nearly all actives have a fitted effect of over 45% in size; also: potency is read from the fitted curve at half-maximal effect
How it was run: (§3)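 Cells (HEK293, 600/well) and dye reagent are dispensed together. After 5 h at 37 C, 23 nL compound is pinned in. Plates stay at 37 C for 40 h with fluorescence read at 0h, 8h, 16h, 24h, 32h and 40h.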

[8] = qHTS RealTime-Glo MT Cell Viability Assay in HepG2 cells - 8 hour (AID 1224873); conditions: RealTime-Glo luminescence; series mostly up to 76.8 µM; also: nearly all actives have a fitted effect of over 55% in size
How it was run: as §2

[9] = qHTS RealTime-Glo MT Cell Viability Assay in HEK293 cells - 40 hour (AID 1224874); conditions: RealTime-Glo luminescence; max response: hits give low values; also: nearly all actives have a fitted effect of over 50% in size; also: potency is read from the fitted curve at half-maximal effect
How it was run: (§4)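 Real-time viability in HEK293: signal arises when living cells convert a prosubstrate for NanoLuc in the medium, so luminescence tracks viable cell number. Compound (23 nL, DMSO) added 5 h post-seeding; kinetic reads at 0–40 h, 37 C.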

[10] = A CellTox Green Cytotoxicity Assay to monitor cytotoxicity in HEK293 cells - 24 hour (AID 1224875); conditions: CellTox Green fluorescence; series mostly up to 76.8 µM; also: nearly all actives have a fitted effect of over 45% in size; also: potency is read from the fitted curve at half-maximal effect
How it was run: as §3

[11] = A CellTox Green Cytotoxicity Assay to monitor cytotoxicity in HepG2 cells - 16 hour (AID 1224876); conditions: CellTox Green fluorescence; series mostly up to 76.8 µM; also: nearly all actives have a fitted effect of over 45% in size; also: potency is read from the fitted curve at half-maximal effect
How it was run: (§5)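 Cells and non-lytic dye reagent are dispensed together (600 HepG2 cells/well) and incubated 5 h before DMSO compound transfer. Kinetic fluorescence is then recorded in the same wells during 40 h at 37 C.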

[12] = qHTS RealTime-Glo MT Cell Viability Assay in HepG2 cells - 32 hour (AID 1224877); conditions: RealTime-Glo luminescence; series mostly up to 76.8 µM; also: nearly all actives have a fitted effect of over 55% in size
How it was run: as §1

[13] = A CellTox Green Cytotoxicity Assay to monitor cytotoxicity in HepG2 cells - 24 hour (AID 1224878); conditions: CellTox Green fluorescence; series mostly up to 76.8 µM; also: nearly all actives have a fitted effect of over 45% in size; also: potency is read from the fitted curve at half-maximal effect
How it was run: as §5

[14] = qHTS RealTime-Glo MT Cell Viability Assay in HEK293 cells - 0 hour (AID 1224880); conditions: RealTime-Glo luminescence; series mostly up to 76.8 µM
How it was run: as §4

[15] = qHTS assay to identify small molecule agonists of H2AX (AID 1224845; active = well fitted activation curve with a large enough effect in the signal ratio in the repeat runs, not every such curve was filed as active; the % refers to the signal ratio); conditions: CHO-K1 phospho-H2AX Ser139 HTRF, 3 h; series mostly up to 154 µM
How it was run: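 Phospho-H2AX Ser139 measured by HTRF (ex 320 nm; em 665 and 620 nm) after 24 hr antibody incubation. Compounds, 15 concentrations, 0.76% DMSO, were applied to CHO-K1 cells for 3hr at 37C before lysis.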

[16] = qHTS assay to identify small molecule agonists of the estrogen related receptor (ERR) signaling pathway from Tox21 library (AID 1224849; calls by dose curve; also: nearly all actives have a fitted effect of over 15% in size); conditions: ERR reporter cell line, ONE-Glo luciferase, 18 h; at 92.4 µM (top of the series) unless noted
How it was run: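 Cells carrying the ERR reporter were plated and allowed to settle for 6 h, exposed to library compounds for 18 h at 37 C, then lysed with ONE-Glo and luminescence measured.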

[17] = qHTS RealTime-Glo MT Cell Viability Assay in HEK293 cells - 32 hour (AID 1224868); conditions: RealTime-Glo luminescence; series mostly up to 76.8 µM; also: nearly all actives have a fitted effect of over 50% in size; also: potency is read from the fitted curve at half-maximal effect
How it was run: (§6)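 HEK293 cells seeded with NanoLuc/prosubstrate reagent, rested 5 h at 37 C, then dosed and kept at 37 C up to 40 h. Nonlytic real-time luminescence from viable cells read at 0, 8, 16, 24, 32 and 40 h.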

[18] = A CellTox Green Cytotoxicity Assay to monitor cytotoxicity in HEK293 cells - 0 hour (AID 1224869); conditions: CellTox Green fluorescence; series mostly up to 76.8 µM; also: nearly all actives have a fitted effect of over 50% in size; also: potency is read from the fitted curve at half-maximal effect
How it was run: as §3

[19] = qHTS RealTime-Glo MT Cell Viability Assay in HEK293 cells - 16 hour (AID 1224872); conditions: RealTime-Glo luminescence; series mostly up to 76.8 µM; also: nearly all actives have a fitted effect of over 50% in size; also: potency is read from the fitted curve at half-maximal effect
How it was run: as §6

[20] = A CellTox Green Cytotoxicity Assay to monitor cytotoxicity in HepG2 cells - 40 hour (AID 1224879); conditions: CellTox Green fluorescence; series mostly up to 76.8 µM; also: nearly all actives have a fitted effect of over 40% in size; also: potency is read from the fitted curve at half-maximal effect
How it was run: as §5

CCCCNc1ccc(C(=O)OCCN(CC)CC)cc1
Potency [1]: inactive | outcome [2]: inactive | Potency [3]: inactive | Potency [4]: inactive | Potency [5]: inactive | Potency [6]: inactive | Potency [7]: inactive | outcome [8]: inactive | max response [9]: -22.9% | Potency [10]: inactive | Potency [11]: inactive | Potency [12]: inactive | Potency [13]: inactive | outcome [14]: inactive

CCCN(CCC)C(=O)C(CCC(=O)O)NC(=O)c1ccccc1 (configuration not stated)
Potency [1]: inactive | Potency [15]: inactive | Potency [4]: inactive | activity change, positive = activation [16]: 0.999% [at 42.5 µM] | Potency [5]: inactive | Potency [17]: inactive | Potency [18]: inactive | Potency [6]: inactive | Potency [7]: inactive | Potency [19]: inactive | outcome [8]: inactive | max response [9]: 3.51% | Potency [10]: inactive | Potency [11]: inactive | Potency [12]: inactive | Potency [13]: inactive | Potency [20]: inactive

COc1cc2c(cc1N)oc1ccccc12
outcome [2]: inactive | Potency [3]: inactive | Potency [4]: inactive | Potency [5]: inactive | Potency [6]: inactive | Potency [7]: inactive | outcome [8]: inactive | Potency [10]: inactive | Potency [11]: inactive | Potency [12]: inactive | Potency [13]: inactive | outcome [14]: inactive

ClC(Cl)Cl
Potency [3]: inactive | Potency [4]: inactive | Potency [5]: inactive | Potency [17]: inactive | Potency [18]: inactive | Potency [6]: inactive | Potency [7]: inactive | Potency [19]: inactive | outcome [8]: inactive | max response [9]: 6.53% | Potency [10]: inactive | Potency [11]: inactive | Potency [13]: inactive | outcome [14]: inactive

Cc1ccc(C=O)s1
Potency [1]: inactive | outcome [2]: inactive | Potency [3]: inactive | Potency [4]: inactive | activity change, positive = activation [16]: 3.35% | Potency [5]: inactive | Potency [17]: inactive | Potency [18]: 24.5 µM (active) | Potency [6]: inactive | Potency [7]: 43.6 µM (active) | Potency [19]: inactive | outcome [8]: inactive | max response [9]: 5.96% | Potency [10]: 43.6 µM (active) | Potency [11]: 27.5 µM (active) | Potency [12]: inactive | Potency [13]: 38.9 µM (active) | Potency [20]: 27.5 µM (active) | outcome [14]: inactive

Nc1cccc(S(=O)(=O)O)c1
Potency [15]: inactive | outcome [2]: inactive | Potency [3]: inactive | Potency [5]: inactive | Potency [17]: inactive | Potency [18]: inactive | Potency [6]: inactive | Potency [7]: inactive | Potency [19]: inactive | outcome [8]: inactive | Potency [10]: inactive | Potency [11]: inactive | Potency [12]: inactive | Potency [13]: inactive | Potency [20]: inactive | outcome [14]: inactive

Clc1cccc(-c2cc(Cl)cc(Cl)c2)c1
Potency [1]: 53 µM (active) | Potency [4]: inactive | activity change, positive = activation [16]: -3.25% | Potency [5]: inactive | Potency [17]: inactive | Potency [6]: inactive | Potency [7]: 37.5 µM (active) | Potency [19]: inactive | outcome [8]: inactive | max response [9]: -9.77% | Potency [10]: 42.1 µM (active) | Potency [11]: inactive | outcome [14]: inactive

Cc1nc(-c2ccccn2)ncc1C(=O)Nn1cc(C)c2cc(F)ccc21
Potency [3]: inactive | Potency [4]: 54.5 µM (active) | activity change, positive = activation [16]: -53.1% | Potency [5]: inactive | Potency [17]: 1.55 µM (active) | Potency [18]: inactive | Potency [6]: inactive | Potency [7]: inactive | Potency [19]: 1.74 µM (active) | outcome [8]: inactive | Potency [9]: 1.38 µM (active) | Potency [10]: inactive | Potency [11]: inactive | Potency [12]: inactive | Potency [13]: inactive | Potency [20]: inactive

OCc1c2ccccc2cc2ccccc12
Potency [1]: inactive | outcome [2]: inactive | Potency [5]: inactive | Potency [18]: inactive | Potency [6]: inactive | Potency [7]: inactive | outcome [8]: inactive | Potency [10]: inactive | Potency [11]: inactive | Potency [12]: inactive | Potency [13]: inactive | Potency [20]: inactive | outcome [14]: inactive

CN(C)CCOc1ccccc1Cc1ccccc1
Potency [1]: inactive | Potency [15]: inactive | Potency [4]: inactive | activity change, positive = activation [16]: 6.12% [at 42.5 µM] | Potency [5]: inactive | Potency [18]: inactive | Potency [6]: inactive | Potency [7]: inactive | Potency [19]: inactive | outcome [8]: inactive | Potency [10]: inactive | Potency [12]: inactive | outcome [14]: inactive
